The record followed here is PubChem BioAssay (EPA / NIEHS).

The source made the active and inactive calls. How the source made its calls: active means hit-call score of the fitted dose curve at least 0.9, where 1 is the maximum; inactive means score below 0.9.

Experiment [1] is described as follows: BSK_hDFCGF_SRB: Viability Assessment in the BioMAP Diversity Plus: hDFCGF Assay (AID 2283061).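 Further: cells exposed to compound for 24 h before the read.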 The following applies: primary human foreskin fibroblasts. In short, it runs like this: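 Cells were dosed with test chemical, cultured 24 h, fixed with 10% TCA, then stained with 0.1% SRB and read at 560 nm. The fibroblasts were human foreskin primary cells, and DMSO served as baseline.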

Read-out in experiment [2]: TIMP metallopeptidase inhibitor 1 (TIMP1), TIMP1 (gene 7076)
The experiment can be described thus: BSK_hDFCGF_TIMP1: BioMAP Diversity Plus: hDFCGF Assay for TIMP metallopeptidase inhibitor 1 (TIMP1) Biomarker Activity (AID 2283062). The following applies: primary human foreskin fibroblasts; actives raise or lower the signal. In short, it runs like this:
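Fibroblasts from human foreskin are treated with test chemical and harvested at 24 h. TIMP-1 is quantified by ELISA, and gain or loss of signal is scored against DMSO.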

Read-out in experiment [3]: Monokine induced gamma interferon (MIG), CXCL9 (gene 4283)
The experiment can be described thus: BSK_hDFCGF_MIG: BioMAP Diversity Plus: hDFCGF Assay for Monokine induced gamma interferon (MIG) Biomarker Activity (AID 2283063). The following applies: primary human foreskin fibroblasts; actives raise or lower the signal. In outline: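 MIG signal, determined by ELISA, reflects 24 h chemical exposure of human skin primary fibroblasts. DMSO serves as negative control and baseline.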

Read-out in experiment [4]: Matrix Metallopeptidase 1 (MMP1), MMP1 (gene 4312)
The experiment in a line: BSK_hDFCGF_MMP1: BioMAP Diversity Plus: hDFCGF Assay for Matrix Metallopeptidase 1 (MMP1) Biomarker Activity (AID 2283064). Conditions: primary human foreskin fibroblasts; actives raise or lower the signal. In short, it runs like this: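 Primary human foreskin fibroblasts exposed to chemicals for 24 h; MMP1 measured by ELISA. Cytotoxicity tracked by SRB staining in parallel cultures; bidirectional fit relative to DMSO.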

Read-out in experiment [5]: Vascular cell adhesion molecule 1 (VCAM1), VCAM1 (gene 7412)
The experiment in a line: BSK_hDFCGF_VCAM1: BioMAP Diversity Plus: hDFCGF Assay for Vascular cell adhesion molecule 1 (VCAM1) Biomarker Activity (AID 2283065).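 On AC50: VCAM-1 protein level quantified by ELISA after 24 h chemical exposure.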 The following applies: primary human foreskin fibroblasts; actives raise or lower the signal. In short, it runs like this:
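Cells are dosed, cultured for 24 h, then VCAM-1 is quantified by ELISA; signal increases and decreases are both fitted relative to DMSO.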

Read-out in experiment [6]: Plasminogen activator inhibitor-1 (PAI1), SERPINE1 (gene 5054)
The experiment can be described thus: BSK_hDFCGF_PAI1: BioMAP Diversity Plus: hDFCGF Assay for Plasminogen activator inhibitor-1 (PAI1) Biomarker Activity (AID 2283066). The following applies: primary human foreskin fibroblasts; actives raise or lower the signal. In outline: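 Human foreskin fibroblast primary cells, 24 h chemical exposure; PAI-1 measured by ELISA. Bidirectional fitting relative to DMSO; parallel cultures stained with SRB for total protein to flag overt cytotoxicity.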

Read-out in experiment [7]: Intercellular Adhesion Molecule 1 (ICAM1), ICAM1 (gene 3383)
The experiment in a line: BSK_KF3CT_ICAM1: BioMAP Diversity Plus: KF3CT Assay for Intercellular Adhesion Molecule 1 (ICAM1) Biomarker Activity (AID 2283067). The following applies: primary human keratinocytes with fibroblasts; actives raise or lower the signal. In short, it runs like this: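 Dose the keratinocyte/fibroblast co-culture, wait 24 h, measure ICAM-1 by ELISA, then fit increases or decreases against DMSO. Cytotoxicity is checked in parallel cultures by SRB total-protein staining.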

Read-out in experiment [8]: Interferon-gamma inducible Protein 10 (IP10), CXCL10 (gene 3627)
The experiment can be described thus: BSK_KF3CT_IP10: BioMAP Diversity Plus: KF3CT Assay for Interferon-gamma inducible Protein 10 (IP10) Biomarker Activity (AID 2283068). Conditions: primary human keratinocytes with fibroblasts; actives raise or lower the signal. In outline:
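KF3CT co-culture (keratinocytes + foreskin fibroblasts), 24 h compound, IP-10 by ELISA; bidirectional fit vs DMSO baseline.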

Experiment [9] can be described thus: BSK_KF3CT_SRB: Viability Assessment in the BioMAP Diversity Plus: KF3CT Assay (AID 2283069).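 Further: fitted for both signal gain and loss against DMSO baseline.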 The following applies: primary human keratinocytes with fibroblasts. In outline: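 Human keratinocyte and foreskin fibroblast co-culture exposed to chemical for 24 h. Total protein measured in parallel cultures by 0.1% sulforhodamine B staining after 10% TCA fixation, read at 560 nm; bidirectional fit relative to DMSO.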

Read-out in experiment [10]: Interleukin-1 alpha (IL1a), IL1A (gene 3552)
The experiment can be described thus: BSK_KF3CT_IL1a: BioMAP Diversity Plus: KF3CT Assay for Interleukin-1 alpha (IL1a) Biomarker Activity (AID 2283070). Conditions: primary human keratinocytes with fibroblasts; actives raise or lower the signal. In short, it runs like this: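 Primary human keratinocyte plus foreskin fibroblast co-culture, dosed and measured at 24 h in 96-well plates. IL-1a level quantified by ELISA; bidirectional fit relative to DMSO.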

Read-out in experiment [11]: TIMP metallopeptidase inhibitor 2 (TIMP2), TIMP2 (gene 7077)
The experiment in a line: BSK_KF3CT_TIMP2: BioMAP Diversity Plus: KF3CT Assay for TIMP metallopeptidase inhibitor 2 (TIMP2) Biomarker Activity (AID 2283071). The following applies: primary human keratinocytes with fibroblasts; actives raise or lower the signal. In short, it runs like this: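 Co-culture of human primary keratinocytes and foreskin fibroblasts, measured 24 h after chemical dosing. TIMP-2 quantified by ELISA and fitted in both directions relative to DMSO. Cytotoxicity checked in parallel cultures by SRB total-protein staining.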

Read-out in experiment [12]: C-C motif chemokine 2 (Homo sapiens) (UniProt P13500)
The experiment in a line: BSK_KF3CT_MCP1: BioMAP Diversity Plus: KF3CT Assay for Monocyte Chemoattractant Protein 1 (MCP1/CCL2) Biomarker Activity (AID 2283073). The following applies: primary human keratinocytes with fibroblasts; actives raise or lower the signal. In outline: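 Keratinocytes and foreskin fibroblasts were co-cultured, dosed with chemical, and sampled 24 h later. MCP-1 was quantified by ELISA, and the endpoint was analyzed with bidirectional fitting using DMSO as negative control.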

Read-out in experiment [13]: Matrix Metallopeptidase 9 (MMP9), MMP9 (gene 4318)
The experiment can be described thus: BSK_KF3CT_MMP9: BioMAP Diversity Plus: KF3CT Assay for Matrix Metallopeptidase 9 (MMP9) Biomarker Activity (AID 2283074).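 On AC50: MMP9 protein level quantified by ELISA in the co-culture.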 The following applies: primary human keratinocytes with fibroblasts; actives raise or lower the signal. In outline:
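Human keratinocyte and foreskin fibroblast co-culture exposed to chemicals for 24 h; MMP9 biomarker measured by ELISA, bidirectional fitting relative to DMSO; cytotoxicity tracked by SRB total protein staining in parallel cultures.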

Read-out in experiment [14]: urokinase plasminogen activator (uPA), PLAU (gene 5328)
The experiment can be described thus: BSK_KF3CT_uPA: BioMAP Diversity Plus: KF3CT Assay for urokinase plasminogen activator (uPA) Biomarker Activity (AID 2283075). Conditions: primary human keratinocytes with fibroblasts; actives raise or lower the signal. In outline:
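Primary human keratinocyte/foreskin fibroblast co-culture exposed to chemical; uPA measured by ELISA at 24 h. Bidirectional fit versus DMSO, with parallel SRB total-protein staining for cytotoxicity.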

Read-out in experiment [15]: CD40, CD40 (gene 958)
The experiment can be described thus: BSK_LPS_CD40: BioMAP Diversity Plus: LPS Assay for CD40 Biomarker Activity (AID 2283076). Conditions: primary human HUVEC with PBMC; actives raise or lower the signal. In outline:
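CD40 signal, measured by ELISA, is fitted in both directions relative to DMSO vehicle. The system is an LPS-driven human vascular primary co-culture of endothelial cells and PBMC, sampled 24 h after compound addition.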

Read-out in experiment [16]: E-selectin (Homo sapiens) (UniProt P16581)
The experiment in a line: BSK_LPS_Eselectin: BioMAP Diversity Plus: LPS Assay for Eselectin Biomarker Activity (AID 2283077). Conditions: primary human HUVEC with PBMC; actives raise or lower the signal. In short, it runs like this: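 Signal of E-selectin, detected by ELISA, served as the endpoint; cells were umbilical vein endothelium with PBMC, read 24 h after treatment. DMSO defined baseline, and both increases and decreases were fitted.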

Experiment [17] can be described thus: BSK_LPS_SRB: Viability Assessment in the BioMAP Diversity Plus: LPS Assay (AID 2283079).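 Further: total protein by sulforhodamine B absorbance as a cytotoxicity measure; measured one day after compound addition; fitted in both directions against DMSO so loss or gain of signal counts.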 Conditions: primary human HUVEC with PBMC. In outline: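 Overt cytotoxicity was gauged by sulforhodamine B total-protein staining in a primary human vascular endothelial and mononuclear cell co-culture 24 h post-dosing. Activity was fitted in both directions relative to DMSO.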

Read-out in experiment [18]: Interleukin-1 alpha (IL1a), IL1A (gene 3552)
The experiment in a line: BSK_LPS_IL1a: BioMAP Diversity Plus: LPS Assay for Interleukin-1 alpha (IL1a) Biomarker Activity (AID 2283080). The following applies: primary human HUVEC with PBMC; actives raise or lower the signal. In short, it runs like this:
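Measured: IL-1 alpha via ELISA at 24 h in LPS-activated human umbilical vein endothelium–PBMC co-culture. Baseline: DMSO, bidirectional fitting.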

Read-out in experiment [19]: Transforming growth factor beta 1 (TGFb1), TGFB1 (gene 7040)
The experiment can be described thus: BSK_KF3CT_TGFb1: BioMAP Diversity Plus: KF3CT Assay for Transforming growth factor beta 1 (TGFb1) Biomarker Activity (AID 2283072). Conditions: primary human keratinocytes with fibroblasts; actives raise or lower the signal. In outline: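 Human keratinocyte/foreskin fibroblast co-culture; TGF-b1 measured by ELISA 24 h after dosing, fitted bidirectionally versus DMSO. Cytotoxicity checked in parallel cultures by total protein (SRB staining, 560 nm).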

Chain of E-selectin (Homo sapiens) (P16581 whole entry, looked up): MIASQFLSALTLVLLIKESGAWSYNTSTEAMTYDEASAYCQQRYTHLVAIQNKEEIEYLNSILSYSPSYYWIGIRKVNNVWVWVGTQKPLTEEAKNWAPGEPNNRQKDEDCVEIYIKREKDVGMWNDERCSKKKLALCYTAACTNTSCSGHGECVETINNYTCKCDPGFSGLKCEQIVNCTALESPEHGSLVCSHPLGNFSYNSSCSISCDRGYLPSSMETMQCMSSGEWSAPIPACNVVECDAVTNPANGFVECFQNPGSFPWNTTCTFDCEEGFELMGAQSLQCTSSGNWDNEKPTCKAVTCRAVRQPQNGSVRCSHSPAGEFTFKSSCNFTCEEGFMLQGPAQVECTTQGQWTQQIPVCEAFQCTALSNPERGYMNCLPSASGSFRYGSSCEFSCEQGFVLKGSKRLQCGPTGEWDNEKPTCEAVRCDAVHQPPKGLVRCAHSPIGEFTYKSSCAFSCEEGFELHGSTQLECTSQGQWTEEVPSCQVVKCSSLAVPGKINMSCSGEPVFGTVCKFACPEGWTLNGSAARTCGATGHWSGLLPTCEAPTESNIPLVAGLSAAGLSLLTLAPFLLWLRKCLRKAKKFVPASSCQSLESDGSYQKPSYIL

What is called AC50 is the concentration giving half of the maximal activity seen. `CCn1nc(C)c2c1C(=O)NCC(c1ccc(O)cc1)=N2`: the result in [1], in experiment [2], in experiment [3], in experiment [4], in [5] and in experiment [7] was inactive. Moreover, the result in experiment [8], in experiment [9], in experiment [10], in experiment [11], in experiment [12] and in [13] was inactive. For the same compound, the outcome in [14], in [15], in [16], in experiment [17] and in [18] was inactive. Moreover, in [6], the AC50 was 1.14 µM (active).

As for `O=C(O)c1cccc(C[C@@H]2COc3ccc(OCc4nc5cc(F)ccc5s4)cc3[C@@H]2O)c1`, the result in experiment [1], in [2], in experiment [3], in [4], in experiment [5] and in experiment [6] was inactive. The outcome in experiment [7], in experiment [8], in experiment [9], in experiment [10], in [11] and in experiment [12] was inactive. For the same compound, the outcome in experiment [13], in [14], in experiment [15], in experiment [16], in experiment [17] and in experiment [18] was inactive.

As for `Cn1c(=O)c2[nH]cnc2n(C)c1=O`, the outcome in experiment [2], in [3], in experiment [4], in experiment [5], in experiment [6] and in experiment [7] was inactive. In addition, the result in experiment [8], in experiment [9], in [10], in [11], in [19] and in experiment [12] was inactive. Moreover, the result in experiment [13], in [14], in experiment [15], in experiment [16], in experiment [17] and in experiment [18] was inactive.

For the compound `Cc1ncc([C@@H](CCCCCCc2ccc3c(n2)NCCC3)CC(=O)O)cn1`, the result in experiment [1], in [2], in experiment [3], in experiment [4], in experiment [5] and in [6] was inactive. Further, the result in experiment [7], in [8], in experiment [9], in [10], in [11] and in experiment [12] was inactive. Also, the result in [13], in experiment [14], in experiment [15], in experiment [16], in [17] and in [18] was inactive.

As for `CCOc1ccc2[nH]cc(C(=O)NCc3ccccc3)c(=O)c2n1`, the result in [1], in experiment [2], in [3], in experiment [4], in experiment [5] and in [6] was inactive. The result in experiment [7], in experiment [8], in [9], in experiment [10], in experiment [11] and in [12] was inactive. The outcome in experiment [13], in experiment [14], in [15], in experiment [16], in experiment [17] and in experiment [18] was inactive.

Take `CC(C)c1nnc2ccc(-c3ocnc3-c3cc(F)ccc3F)cn12`: the outcome in experiment [1], in [2], in experiment [3], in experiment [6], in [7] and in experiment [8] was inactive. Besides, the outcome in [9], in [10], in experiment [11], in [12], in experiment [13] and in experiment [14] was inactive. The result in experiment [15] and in experiment [17] was inactive. The AC50 was 0.385 µM (active) in [4], 0.148 µM (active) in [5], 0.248 µM (active) in experiment [16] and 0.148 µM (active) in experiment [18].

Regarding `C=CCc1cc(S(=O)(=O)c2ccc(O)c(CC=C)c2)ccc1O`, the AC50 in experiment [1] is 14.8 µM (active); in experiment [2], 26.4 µM (active); in [3], 30.7 µM (active); in [4], 31 µM (active); in experiment [5], 15 µM (active); in experiment [6], 10.2 µM (active). The AC50 in experiment [7] was 23.7 µM (active); in experiment [8] it was 13.8 µM (active); in experiment [9], 26.5 µM (active); in [10] it was 30 µM (active); in experiment [11], 17.3 µM (active); in [12] it was 24.4 µM (active). Besides, the AC50 in experiment [13] is 10.3 µM (active); in experiment [14], 30.4 µM (active); in experiment [15] it was 11.7 µM (active); in [16], 29.2 µM (active); in experiment [17], 14.7 µM (active); in experiment [18] it was 30.6 µM (active).
